Consider 7 compounds from PubChem BioAssay (NCI).

Compounds without any hit were thinned out: in the full panel of roughly 83,000, 20% have a hit.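 96-well plates, one dose, 48 hours. Percent growth reported; active if below 10.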 Unmarked numbers belong to inactive results. Calls of active or inactive are those of the source.

Common to all, as to assay: NCI-60 one-dose screen, 48 h (100 = growth as untreated, 0 = no growth, -100 = all killed)
Conditions in all cases: 10 µM unless noted

Experiment [1] has as its system NCI-H23 lung.
For experiment [2], the system named is NCI-H226 lung.
Experiment [3] relates to NCI-H322M lung.
Experiment [4] has as its system HOP-62 NSCLC.
In experiment [5] the test system is NCI-H460 lung.
Experiment [6] has as its system HOP-92 NSCLC.
The subject of experiment [7] is NCI-H522 lung.
Experiment [8] deals with A549/ATCC NSCLC.
In experiment [9] the test system is 786-0 renal.
The subject of experiment [10] is COLO 205 colon.
For experiment [11], the system named is DU-145 prostate.
For experiment [12], the system named is K-562 leukemia.
For experiment [13], the system named is MALME-3M melanoma.
For experiment [14], the system named is MDA-MB-231 breast.
Experiment [15] relates to RXF 393 renal.
The subject of experiment [16] is SF-268 CNS.
For experiment [17], the system named is SF-295 CNS.
Experiment [18] concerns SF-539 CNS.
Experiment [19] deals with M14 melanoma.

Consider `O=C(/C=C/CN1CCOCC1)Nc1cc2c(Nc3cccc(Cl)c3F)ncnc2cc1OCCOC(F)F`, for which the growth in experiment [1] was 85.4%; in experiment [2], 80.1%; in experiment [3] it was 4.9% (active); in [4] it was 70.5%; in experiment [5], 93%; in experiment [6], 18.9%. Moreover, the growth was 6.03% (active) in [7]; 52.7% in experiment [8]; 53.4% in experiment [9]; 95.1% in experiment [10]; 49.5% in [11]; 76% in experiment [12]. Also, the growth was 64.4% in [13]; 68.6% in experiment [14]; 68.4% in experiment [15]; 65.2% in experiment [16]; 81.2% in [17]; 81.4% in experiment [18]. The growth in [19] was 94.3%.
`CS(=O)(=O)N(c1cc(-c2ccc3ncnc(Nc4cccc(Cl)c4)c3c2)cnc1Cl)S(C)(=O)=O`: the growth in [1] is 18.3%; in [2] it was 30.1%; in [3], -1.94% (active); in experiment [4], 19.2%; in [5], 14.1%; in experiment [6] it was -20.5% (active). Also, the growth in experiment [7] is 19.6%; in experiment [8] it was 9.62% (active); in experiment [9] it was 17.5%; in [10], 2.1% (active); in experiment [11], 21.6%; in experiment [12], 26.5%. The growth in experiment [13] is -24.7% (active); in experiment [14] it was 7.55% (active); in [15], -20.1% (active); in [16], 24%; in [17], -4.24% (active); in experiment [18], -8.58% (active). The growth in [19] is 21.8%.
On to `N#CC1=C(N)n2nc(-c3ccncc3)nc2NC1c1cccc2ccccc12` (stereo not drawn), for which the growth in experiment [1] is 90.4%; in experiment [2], 78.3%; in experiment [3] it was 106%; in experiment [4], 88.2%; in experiment [5] it was 100%; in experiment [6] it was 40.4%. Moreover, the growth was 75.2% in experiment [7]; 92.4% in experiment [8]; 88% in [9]; 106% in [10]; 93.3% in experiment [11]; 80.9% in experiment [12]. Moreover, the growth in [13] is 82%; in experiment [14], 77.6%; in [15] it was 87.4%; in experiment [16] it was 94.5%; in [17], 90.5%; in experiment [18], 88.2%. The growth in experiment [19] is 90.1%.
Consider `CCOC(=O)/C=C\C(=O)NC(N)=O`, for which the growth was 102% in experiment [1]; 96.9% in [2]; 104% in experiment [3]; 87.8% in experiment [4]; 110% in experiment [5]; 94.5% in experiment [6]. Besides, the growth in [7] is 90.3%; in experiment [8], 77.8%; in experiment [9] it was 103%; in experiment [10] it was 115%; in [11], 106%; in experiment [12], 94.4%. Besides, the growth in experiment [13] is 102%; in experiment [14], 103%; in experiment [15], 101%; in experiment [16], 106%; in experiment [17], 106%; in experiment [18], 108%. Also, the growth in experiment [19] is 96.7%.
On to `O=[N+]([O-])c1c(S(=O)(=O)O)cc2cc(S(=O)(=O)O)ccc2c1[N+](=O)[O-]`, for which the growth in experiment [1] is 90.6%; in [2], 108%; in experiment [3], 92.6%; in [4] it was 109%; in [5], 105%; in experiment [6], 103%. Also, the growth in experiment [7] was 86.1%; in experiment [8] it was 98.9%; in experiment [9], 103%; in [10], 117%; in [11], 107%; in [12], 95.7%. The growth in experiment [13] was 91%; in experiment [14], 99.7%; in [15], 109%; in experiment [16], 99.5%; in experiment [17], 105%; in experiment [18] it was 98.4%. Moreover, in [19], the growth is 99.8%.
As for `CCOC(=O)c1cc(/C(=N\O)c2cc(OC)c(OC)c(OC)c2)n2c(C)cccc12`, the growth in [1] was 59.3%; in [2], 78.8%; in experiment [3], 59.2%; in experiment [4], 36.2%; in [5], 15.3%; in experiment [6], 54.6%. Also, the growth in experiment [7] is -3.5% (active); in [8], 48%; in experiment [9], 26.3%; in experiment [10], 21.2%; in experiment [11] it was 50.1%; in experiment [12], 16.8%. Further, the growth in experiment [13] is 44.8%; in [14], 48.7%; in [15], 34.5%; in [16] it was 43%; in experiment [17] it was 11.3%; in experiment [18] it was 15.2%. Besides, the growth in experiment [19] is 20.8%.
`O=S(=O)(NCCCNc1cc(-c2cn(-c3ccccc3)nc2-c2cccc(O)c2)ccn1)c1cccc2ccccc12`: the growth in [1] was 44.9%; in experiment [2], 38.7%; in experiment [3], 44.3%; in experiment [4] it was 47.3%; in [5], 18%; in experiment [6], 11.8%. Further, the growth in [7] is 44.5%; in [8] it was 35.8%; in experiment [9] it was -9.71% (active); in experiment [10], -65.5% (active); in experiment [11], 49.7%; in experiment [12], 1.39% (active). In addition, the growth is -1.89% (active) in experiment [13]; 4.29% (active) in experiment [14]; 32.1% in [15]; 39.9% in experiment [16]; -19.9% (active) in [17]; 33.3% in [18]. For the same compound, the growth in experiment [19] is 28.2%.
